Records with an inconclusive call do not appear. Activity calls are given as the source filed them. Unless noted, calls come from the whole dose curve.
What was measured:
[1] = qHTS assay to identify small molecule agonists of the vitamin D receptor (VDR) signaling pathway - cell viability counter screen (AID 743224; active = well fitted curve in the direction sought with a large enough effect in the repeat runs; an effect the other way counts as inactive or inconclusive; note: % is set by controls: 0 for no effect and ±100 for the full control effect; nearly all actives have a fitted effect of over 50% in size); settings: VDR-bla HEK293T viability, CellTiter-Glo luminescence, 16 h; series mostly up to 62.6 µM
Procedure, shortened: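 Counter screen for cytotoxicity: VDR-bla cells at 2,000 cells/well, 16 h compound exposure, then CellTiter-Glo luminescence after the beta-lactamase measurement.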

[2] = qHTS assay to identify small molecule agonists of the NFkB signaling pathway (AID 1159509; active = well fitted curve in the direction sought with a large enough effect in the signal ratio in the repeat runs, not every such curve was filed as active; the % refers to the signal ratio; note: % is set by controls: 0 for no effect and ±100 for the full control effect); settings: NFkB-bla ME-180 cells, beta-lactamase FRET ratio, 5 h; series mostly up to 61 µM
Procedure, shortened: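 Beta-lactamase reporter assay run in quantitative high-throughput format on an NF-kB-responsive ME-180 line, with 5 hr compound treatment and a FRET-based blue/green fluorescence readout.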

[3] = qHTS assay to identify small molecule agonists of the NFkB signaling pathway - cell viability counter screen (AID 1159515); settings: NFkB-bla ME-180 viability, CellTiter-Glo luminescence, 5 h; series mostly up to 61 µM; note: % is set by controls: 0 for no effect and ±100 for the full control effect; nearly all actives have a fitted effect of over 55% in size
Procedure, shortened: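 Counter screen run alongside the NFkB-bla agonist assay: ME-180 reporter cells exposed to compounds for 5 hr, then lysed with CellTiter-Glo in the same wells. Luminescence, read after 30 min, reflects viable cells.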

[4] = qHTS assay to identify small molecule agonists of the endoplasmic reticulum stress response signaling pathway (AID 1159516; active = well fitted activation curve with a large enough effect in the signal ratio in the repeat runs, not every such curve was filed as active; the % refers to the signal ratio; note: % is set by controls: 0 for no effect and ±100 for the full control effect); settings: ESRE-bla HeLa, ER stress beta-lactamase reporter, 5 h; series mostly up to 61 µM
Procedure, shortened: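 For this screen, HeLa cells stably carrying beta-lactamase under the ER stress response element received test compounds, positive controls or DMSO for 5 hr at 37 C; B/G FRET substrate was then added and dual-wavelength emission recorded.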

[5] = qHTS assay to identify small molecule agonists of the endoplasmic reticulum stress response signaling pathway - cell viability counter screen (AID 1159517); settings: ESRE-bla HeLa viability, CellTiter-Glo luminescence, 5 h; series mostly up to 61 µM; note: % is set by controls: 0 for no effect and ±100 for the full control effect; nearly all actives have a fitted effect of over 50% in size
Procedure, shortened: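 After overnight attachment, ESRE-bla HeLa cells were treated with Tox21 library compounds for 5 hr. CellTiter-Glo luminescence, read 30 min post-addition at room temperature, reported viability.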

[6] = qHTS assay to identify small molecule antagonists of the retinoid-related orphan receptor gamma (ROR-gamma) signaling pathway - cell viability counter screen (AID 1159520; active = well fitted curve in the direction sought with a large enough effect in the repeat runs; an effect the other way counts as inactive or inconclusive; note: % is set by controls: 0 for no effect and ±100 for the full control effect; nearly all actives have a fitted effect of over 50% in size); settings: Tet-on RORgamma CHO cells viability, ATP luminescence, 16 h; series mostly up to 92.4 µM
Procedure, shortened: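 Cytotoxicity was read from cellular ATP (CellTiter-Glo luminescence) after 16 hr at 37 C with 1 uM doxycycline induction. The inducer was added 2 hr after compound transfer to Tet-on ROR gamma CHO cells.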

[7] = qHTS assay to identify small molecule agonists of the AP-1 signaling pathway - cell viability counter screen (AID 1159525); settings: ME-180 AP-1-bla cells viability, ATP luminescence, 5 h; series mostly up to 76.8 µM; note: nearly all actives have a fitted effect of over 55% in size
Procedure, shortened: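 Intracellular ATP by Cell Titer Glo luminescence (30 min, RT) in the same ME-180 AP-1-bla wells after the 5 h compound exposure at 37 °C. Normalised to tetra n-octyl ammonium bromide and DMSO controls.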

[8] = qHTS assay to identify small molecule agonists of the AP-1 signaling pathway (AID 1159526); settings: ME-180 (cervical carcinoma) AP-1-bla reporter, beta-lactamase FRET ratio, 5 h; series mostly up to 76.8 µM; note: % is set by controls: 0 for no effect and ±100 for the full control effect
[9] = molecular target: Nuclear receptor ROR-gamma (Homo sapiens) (UniProt P51449); assay: qHTS assay to identify small molecule antagonists of the retinoid-related orphan receptor gamma (ROR-gamma) signaling pathway (AID 1159521; active = well fitted curve in the direction sought with a large enough effect in the repeat runs; an effect the other way counts as inactive or inconclusive;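 note: CHO cells with doxycycline inducible ROR-gamma driving an RORE luciferase reporter; top concentration of the series differs between compounds; % is set by controls: 0 for no effect and ±100 for the full control effect; nearly all actives have a fitted effect of over 50% in size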); settings: Tet-on RORgamma CHO cells, RORE-luciferase, 16 h; series mostly up to 92.4 µM
Procedure, shortened: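 CHO cells expressing RORγ under a TET-on promoter, luciferase under RORE control. Dox 1 uM final, 16 h; compounds added 2 h prior. Luminescence decrease measured.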

[10] = qHTS assay to identify small molecule antagonists of the vitamin D receptor (VDR) signaling pathway - cell viability counter screen (AID 743225; active = well fitted curve in the direction sought with a large enough effect in the repeat runs; an effect the other way counts as inactive or inconclusive); settings: VDR-bla HEK293T viability, CellTiter-Glo luminescence, 16 h; series mostly up to 61 µM
Procedure, shortened: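 Luminescent cell viability (CellTiter-Glo) in VDR-bla HEK 293T cells after 16 h compound exposure at 37C in the presence of 3 nM final 1-alpha,25-dihydroxy vitamin D3.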

CC(O)CN(CCCN(C)C)CCCN(C)C (stereo unspecified)
inactive: outcome [1] | outcome [2] | outcome [3] | outcome [4] | outcome [5] | Potency [6] | outcome [7] | Potency [8]

CCCc1ccc(N)cc1
inactive: outcome [1] | outcome [2] | outcome [3] | outcome [4] | outcome [5] | Potency [6] | Potency [9] | Potency [8]

CC(C)(C)C(=O)/C=C/c1ccc(Cl)cc1
inactive: outcome [1] | outcome [10] | outcome [2] | outcome [3] | outcome [4] | outcome [5] | Potency [6] | Potency [9] | Potency [8]

N#CCN(CC#N)CCN(CC#N)CC#N
inactive: outcome [1] | outcome [10] | outcome [2] | outcome [3] | outcome [4] | outcome [5] | Potency [6] | Potency [9] | Potency [8]

CC(C)CCCC(C)NCCC(C)C (stereo unspecified)
inactive: outcome [1] | outcome [10] | outcome [2] | outcome [3] | outcome [4] | outcome [5] | Potency [6] | Potency [9] | Potency [8]

C(=C(c1ccccc1)c1ccccc1)c1ccccc1
inactive: outcome [10] | outcome [2] | outcome [3] | outcome [4] | outcome [5] | Potency [6] | Potency [9] | outcome [7] | Potency [8]

CCC(=O)/C=C/c1ccc(OC)cc1
inactive: outcome [1] | outcome [10] | outcome [2] | outcome [3] | outcome [4] | outcome [5] | Potency [6] | outcome [7] | Potency [8]

NS(=O)(=O)c1cc2c(cc1Cl)NC(CSCc1ccccc1)=NS2(=O)=O
inactive: outcome [1] | outcome [10] | outcome [2] | outcome [3] | outcome [4] | outcome [5] | Potency [6] | outcome [7] | Potency [8]

NC(=S)Nc1cccc2ccccc12
inactive: activity change, negative = cytotoxicity [1] 6.68% [at 5.95 µM] | activation [2] -0.909% [at 6.95 µM] | activity, negative = cytotoxic [3] -2.24% [at 6.95 µM] | activation [4] -3.75% [at 6.95 µM] | activity change, negative = cytotoxicity [5] 2.64% [at 6.95 µM] | activity, negative = cytotoxicity [6] 13.1% [at 8.39 µM] | activity change, negative = inhibition [9] 10.3% [at 8.39 µM] | activation [8] -4.57% [at 6.97 µM]

CCCCc1ccc2cccc(S(=O)(=O)O)c2c1
inactive: outcome [10] | outcome [2] | outcome [3] | outcome [4] | outcome [5] | Potency [6] | Potency [9] | Potency [8]

OC/C=C/c1ccccc1
inactive: outcome [1] | outcome [2] | outcome [3] | outcome [4] | outcome [5] | Potency [6] | outcome [7] | Potency [8]

CCOC(=O)[C@H](CCc1ccccc1)N[C@@H](C)C(=O)N1CCC[C@H]1C(=O)O
inactive: outcome [1] | outcome [2] | outcome [3] | outcome [4] | outcome [5] | Potency [6] | Potency [9] | Potency [8]

C#CC(O)CCCCC (stereo unspecified)
inactive: outcome [1] | outcome [2] | outcome [3] | outcome [4] | outcome [5] | Potency [6] | Potency [9] | Potency [8]

CCCCCCCCCCCCCCCCCC(=O)OCCCCCCCCCCCCCC(C)C
inactive: outcome [1] | outcome [10] | outcome [2] | outcome [3] | outcome [4] | outcome [5] | Potency [6] | outcome [7] | Potency [8]

CCOC(=O)Nc1ccc2c(c1)N(C(=O)CCN1CCOCC1)c1ccccc1S2
inactive: outcome [1] | outcome [10] | outcome [2] | outcome [3] | outcome [4] | outcome [5] | Potency [6] | Potency [9] | Potency [8]

C=C(C)[C@@H]1CCC2=CC(=O)C[C@@H](C)[C@]2(C)C1
inactive: outcome [1] | outcome [2] | outcome [3] | outcome [4] | outcome [5] | outcome [7] | Potency [8]

Cc1nccn1CC1CCc2c(c3ccccc3n2C)C1=O (stereo unspecified)
inactive: outcome [1] | outcome [2] | outcome [3] | outcome [4] | outcome [5] | Potency [9] | outcome [7] | Potency [8]

C=CCOc1nc(OCC=C)nc(OCC=C)n1
inactive: outcome [1] | outcome [2] | outcome [3] | outcome [4] | outcome [5] | Potency [6] | Potency [8]

C[C@H]1O[C@@H](n2cc(F)c(=O)[nH]c2=O)[C@H](O)[C@@H]1O
inactive: outcome [1] | outcome [10] | outcome [2] | outcome [3] | outcome [4] | outcome [5] | Potency [9] | outcome [7] | Potency [8]

CO[Si](OC)(OC)OC
inactive: outcome [1] | outcome [10] | outcome [2] | outcome [3] | outcome [4] | outcome [5] | Potency [9] | outcome [7] | Potency [8]

CC1=CC(=O)CCC1
inactive: outcome [1] | outcome [10] | outcome [2] | outcome [3] | outcome [4] | outcome [5] | Potency [9] | outcome [7] | Potency [8]

OCCCCCCO
inactive: outcome [1] | outcome [10] | outcome [2] | outcome [3] | outcome [4] | outcome [5] | Potency [9] | outcome [7] | Potency [8]

Source: PubChem BioAssay (Tox21)
